ERG-DNA inh – inhibitors of human ERG Ets domain-DNA interaction; fluorescence polarization, His-ERG Ets domain / labelled DNA; Potency, µM (highest dose often 76.9 µM), for inactives: top-dose FP activity, negative = inhibition, most hits filed as inhibitors; AID 624246; 0.028% of 370,000 active; active means well fitted inhibition curve with a large enough effect in the polarisation, with a control signal flat; inconclusive means small, poorly fitted or top-dose-only effect, or effect the other way, or a change in a side signal; inactive means no such curve, though single readings can be large or run the other way; the % refers to the polarisation;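 further: polarization taken with two DNA probes labelled with fluorescein and Texas red; % of control where 0% means no effect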
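His-tagged ERG Ets domain (1 uM in the protein solution; 300mM KCl, 50mM Tris-HCl, 1mM EDTA, 1mM DTT, pH 7.5) received compound, then a probe mix of 5 nM fluorescein-DNA and 100nM Texas-615-DNA. Fluorescence polarization was read for both dyes.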
Apoferritin bind – binds horse apoferritin like a general anesthetic; apoferritin/1-aminoanthracene competitive binding, fluorescence; Potency, µM (highest dose often 77.5 µM), for inactives: at the highest dose activity change, negative = displacement, usual class: inhibitors; 0.074% of 350,000 active; further: on the % scale 0 is the no-effect control and ±100 the full control effect; nearly all actives have a fitted effect of over 20% in size
Target sequence (P02791 2-175 limits assumed): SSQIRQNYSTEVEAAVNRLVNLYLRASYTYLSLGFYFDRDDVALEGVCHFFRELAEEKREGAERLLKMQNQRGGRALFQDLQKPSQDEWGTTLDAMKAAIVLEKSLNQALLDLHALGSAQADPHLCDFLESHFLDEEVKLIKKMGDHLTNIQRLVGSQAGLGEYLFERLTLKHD
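Probe: 1-aminoanthracene (50% saturated, PBS). Protein: horse-spleen apoferritin, 10 uM. Incubation: 10 min, room temperature. Detection: 380 nm excitation, 535 nm emission. Analysis: normalized response, four-parameter Hill.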
RGS12 GoLoco inh – inhibitors of human Gai1-RGS12 GoLoco interaction (red fluorophore). Potency, µM (titrated, usually from 61.6 µM), for the others: top-dose activity, negative = inhibition, usual class: inhibitors. 0.44% of 230,000 active. P63096. Gai1:RGS12 GoLoco peptide FP, rhodamine, 10 min; active means well fitted inhibition curve with a large enough effect, not every such curve was filed as active; inactive means no such curve, though single readings can be large or run the other way; further: on the % scale 0 is the no-effect control and ±100 the full control effect; nearly all actives have a fitted effect of over 30% in size
Target sequence (P63096 whole entry, looked up): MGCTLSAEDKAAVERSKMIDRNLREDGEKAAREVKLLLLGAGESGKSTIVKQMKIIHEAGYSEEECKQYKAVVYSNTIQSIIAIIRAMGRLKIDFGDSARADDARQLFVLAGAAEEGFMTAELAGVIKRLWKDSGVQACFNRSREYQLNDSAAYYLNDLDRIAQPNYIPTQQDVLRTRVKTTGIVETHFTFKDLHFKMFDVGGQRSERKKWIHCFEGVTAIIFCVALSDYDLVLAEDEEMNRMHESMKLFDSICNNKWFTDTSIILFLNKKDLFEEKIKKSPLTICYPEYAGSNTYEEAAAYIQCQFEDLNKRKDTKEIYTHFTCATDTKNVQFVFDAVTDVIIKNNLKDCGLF
BRCA1 expr act – BRCA1 expression activation. 1.1% of 380,000 active. AID 624202. Potency, µM (highest dose often 46.1 µM), for inactives: at the top dose activation, most hits filed as activators. MCF7-BRCA1-FFLuc reporter, luminescence, 48 h; response scale: scaled: vehicle 0%, 10 µM genistein 100%; further: nearly all actives have a fitted effect of over 80% in size
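Reporter cells (MCF7, BRCA1 promoter-firefly luciferase) received library compounds across a concentration series for 48 h. End-point luminescence was measured and concentration-effect curves derived after normalization.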
An asterisk follows results filed as active; ? = inconclusive; . = not tested or not shown; [ ] = dose if it differs, or a comment. Compounds with a hit are over-represented: about 1.2% of the library has one in this group of screens. Unless noted, the call rests on the fitted dose curve; in most records, active means well fitted curve in the direction sought with a large enough effect; inconclusive means small, poorly fitted or top-dose-only effect, or another doubt; inactive means no such curve, though single readings can be large; an effect the other way counts as inactive or inconclusive. Potency means the concentration at half of the fitted maximal effect.

SMILES | ERG-DNA inh | Apoferritin bind | RGS12 GoLoco inh | BRCA1 expr act
CCOC(=O)COn1c(-c2cccc(Cl)c2)nc2ccc([N+](=O)[O-])cc21 | 0.7% | -21.7% | 8.6% | 7.08µM*
CC(C)CCCC(C)CCCC(C)CCCC(C)C(=O)O (stereo not given) | . | -10.5% | . | .
O=C(N/N=C\c1ccccc1F)c1ccc(-c2ccccc2)cc1 | -7.0% | -8.7% | . | 10µM*
CCOc1ccc(OCc2ccc(C(=O)N3CCCC3)o2)cc1 | . | -12.7% | -7.7% | 44.1%
CC1OC23CCCCC2C(C#N)(C(=N)O3)C1(C#N)C#N (stereo not given) | -4.2% | 77.9% | -31.4% | 2.3%
O=C(NNC(=S)Nc1ccccc1Cl)c1ccccc1Br | 6.2% | -4.0% | . | 8.91µM*
O=C(Cc1cccc2ccccc12)NO | . | . | . | 0.0%
Cc1nn(-c2ccccc2)c(NC(=O)NS(=O)(=O)c2ccc(Cl)cc2)c1C#N | . | 1.7% | . | .
COc1cc(-c2nn3c(-c4cc(-c5ccccc5)n[nH]4)nnc3s2)cc(OC)c1OC | . | . | . | -11.5%
Oc1ccc(/C=N/N=C/c2ccc(O)c(O)c2)cc1O | 5.4% | -17.5% | . | -17.2%
Cc1ccsc1CCNC(=O)C1CCC(=O)N(CCc2cccc(F)c2)C1 (stereo not given) | -14.0% | -5.7% | . | 7.94µM*
O=C(Cc1ccccc1)Nc1ccc(CN2CCOCC2)cc1 | . | -2.3% | 12.7% | 10µM*
O=C(NCc1cccs1)c1cc(-c2cccc(Cl)c2)on1 | 5.3% | -13.5% | 9.7% | 57.3%
CCC[C@@H]1CC2=CC(=O)CC[C@]2(C)[C@H]2CC[C@@]3(C)[C@@H](CC[C@@]34CCC(=O)O4)[C@H]12 | . | -15.2% | . | .
COc1ccc(-n2[nH]c3c(cnc4ccccc43)c2=O)cc1 | . | . | . | 14.1µM*
Cc1ccc(S(=O)(=O)N2CCN(c3nc(Nc4ccccc4O)nc4ccccc34)CC2)cc1 | . | . | . | 26.6%
Cc1ccc(C(=O)Nc2nc(-c3ccc4c(c3)OCCO4)cs2)o1 | . | . | . | 8.91µM*
Cc1noc(C)c1-c1nccc(NCc2ccccc2)n1 | . | . | 7.08µM* | .
CCC(C)N1C(=O)S/C(=C/c2ccc(N3CCOCC3)cc2C)C1=O (stereo not given) | 1.6% | -15.0% | 2.8% | 8.91µM*
C#Cc1ccc2c(c1)C(=O)N(C)Cc1c(C(=O)OCCCOC(=O)c3ncn4c3CN(C)C(=O)c3cc(C#C)ccc3-4)ncn1-2 | . | 2.2% | . | .
CCn1c(COc2ccc(OC)cc2)nc2ccccc21 | 0.9% | ? | 2.4% | 11.2µM*
O=C1CCCc2[nH]c(=O)c(C(=O)NCc3ccccc3)cc21 | . | . | . | 7.7%
Cc1ccnc(NC(=O)CCCc2ccccc2)c1 | -12.0% | 3.9% | -5.3% | 11.2µM*
OC1OC[C@H](O)[C@H](O)[C@H]1O (stereo not given in full) | . | 5.9% | . | .
CC(=O)c1ccc(NC(=O)CSc2nccn2Cc2ccc3c(c2)OCO3)cc1 | -6.1% | -1.1% | . | .
SMILES | ERG-DNA inh | Apoferritin bind | RGS12 GoLoco inh | BRCA1 expr act
CCCn1nc2cc(C(=O)NCCc3cccs3)ccc2c1OCC | 8.8% | 0.7% | -0.9% | 11.2µM*
O=C(Cc1ccc(Cl)cc1)Nc1ccc(Br)cn1 | -9.6% | 2.0% | . | 12.6µM*
O=C(Cc1cccs1)Nc1ccc(N2CCOCC2)cc1 | 0.3% | -14.7% | -5.6% | 7.94µM*
CCOC(=O)c1sc(=NC(=O)CCSc2ccccc2)n(C)c1C | -9.3% | -11.3% | -4.5% | 10µM*
COc1cc2[nH]cc(C(=O)NCCc3ccccc3)c(=O)c2cc1OC | -1.6% | -17.3% | 32.0% | 3.7%
O=C(NC1CCCCC1)c1cc(-c2ccccc2O)on1 | -0.3% | 1.1% | . | 2µM*
Cn1c(SCCOc2ccccc2)nnc1-c1ccc(NC(=O)CCc2ccccc2)cc1 | . | . | . | 5.2%
O=C(Nc1ccc(N2CCOCC2)cc1)C1CCN(C(=O)OCc2ccccc2)CC1 | 4.8% | 2.4% | 13.6% | 2.82µM*
C=CCOc1c(Cl)cc(CNc2ccc(N(C)C)cc2)cc1OC | -20.7% | ? | 22.4µM* | -82.2%
Cc1nc(-c2ccc(NC(=O)C3CC3)cc2)cs1 | -19.0% | -8.0% | . | ?
Cc1cc(NC(=O)Nc2ccc3c(ccn3C)c2)sn1 | -0.9% | . | 14.4% | 10µM*
C=CCN(C(=O)C1CSC2(C)CCC(=O)N12)c1nc(-c2ccccc2)cs1 (stereo not given) | 6.0% | . | . | 4.0%
Cn1c(NCc2ccccc2O)nc2ccccc21 | -3.4% | -22.3% | 1.7% | ?
COC(=O)C(Cc1c[nH]c2ccccc12)NC(=O)c1ccc2nc[nH]c2c1 (stereo not given) | 9.1% | . | . | 10µM*
Cc1cc(=O)[nH]c2n[nH]c(-c3ccccc3)c12 | -1.4% | -18.8% | -3.9% | 11.2µM*
COc1cc(CNCc2ccccn2)ccc1OCc1ccc(Cl)cc1Cl | 0.1% | 20µM* | -1.6% | -32.9%
CC(=O)c1cccc(NC(=O)COc2ccccc2C(=O)Nc2ccccc2)c1 | . | . | . | -4.5%
O=C(/C=C/c1ccccc1)Nc1cccnc1Cl | 1.6% | -10.2% | . | 10µM*
CCOc1cc(C)cc2oc(=O)cc(-c3ccccc3)c12 | . | ? | 5.6% | 0.9%
Cn1c(CCNC(=O)c2ccco2)nc2cc(NC(=O)c3ccccc3Cl)ccc21 | 0.4% | -1.1% | . | 8.91µM*
CN(N=Nc1ccc([N+](=O)[O-])cc1)c1ccccc1 | 11.8% | 4.0% | -7.8% | 3.55µM*
CCCN1CNc2c(c(=O)[nH]c(=S)n2CCc2cccc(OC)c2OC)C1 | . | . | . | 0.0%
C[N+]1(CC(=O)c2ccc3ccccc3c2)CCOCC1 | . | . | . | 0.0%
Cc1[nH]n(-c2ccccc2)c(=O)c1/C=N/N(c1ccccc1)c1ccccc1 | -1.1% | -9.4% | 9.4% | 0.0%
CCC(=O)c1ccc(OCC(=O)OCC(=O)NC2CCCCCCC2)cc1 | -15.9% | 5.62µM* | . | 24.2%
SMILES | ERG-DNA inh | Apoferritin bind | RGS12 GoLoco inh | BRCA1 expr act
O=C(Cc1ccccc1)Nc1ccc(NC(=O)c2ccccc2)nc1 | -5.1% | -6.6% | . | 12.6µM*
O=C(Nc1ccccc1)c1cnc2n(c1=O)CCS2 | -1.1% | 4.6% | -9.3% | 28.2%
CCc1n[nH]c(=S)n1/N=C/c1ccc(N(C)c2ccccc2)cc1 | 5.01µM* | 175.2% | 11.7% | -37.2%
CC(C)C(=O)Nc1cccc(-c2csc(-c3ccccc3)n2)c1 | -1.0% | -1.5% | 3.6% | 68.9%
CCN(CC)/[N+]([O-])=N/OCOC(=O)C(C)c1ccc(CC(C)C)cc1 (stereo not given) | . | . | . | 4.0%
Cc1cc(NC(=O)c2ccc(NC(=O)C(C)Oc3ccccc3)cc2)no1 (stereo not given) | . | -1.6% | -1.7% | 12.6µM*
O=C(COc1ccc(Cl)cc1Cl)Nc1ccc(-c2ccc(N3CCOCC3)nn2)cc1 | -2.9% | . | . | 86.4%

Compound activity as filed in PubChem.
